Source: the supplement of paper PMC6953052
Several values for one entry are separate records, joined by “and”; a condition that tells them apart may be missing. Equal entries are not always repeated. ± gives the standard deviation of the averaged measurements. The full ranking holds about 1,700 compounds; the median of “fraction of GFP-LC3-positive cells (≥5 vesicles/cell)” is about 0.43, and the highest 2% start at about 0.81. The sample holds the highest values, similar compounds and a random draw of the others, so the mix is not that of the screen.

Each compound was assayed on CbCln3 Δex7/8/Δex7/8 GFP-LC3 cerebellar neuronal cells (assay: fraction of GFP-LC3-positive cells (≥5 vesicles/cell); higher = more autophagosome accumulation).
Outline: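 Compound (~50 nL in DMSO) was pin-transferred in duplicate onto wild-type or mutant CbCln3 cerebellar cells stably expressing GFP-LC3, seeded at 2 × 10^3/well in 384-well plates, for 24 h at 33 °C. After fixation in 3.2% PFA, three fields per well were imaged at 10×. The value reported is the duplicate average of the fraction of cells meeting a vesicle-count threshold, with CellProfiler counting GFP-LC3 vesicles per cell and out-of-focus images excluded. Cells met the threshold at 5 or more vesicles.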

SMILES | fraction of GFP-LC3-positive cells
COc1c(C=O)c(O)cc2c1C(=O)c1ccccc1C2=O [damnacanthal] | 0.173
O.Oc1cc(O)c2c(c1)OC(c1ccc(O)c(O)c1)C(O)C2 (racemic) [Catechin-(+,-) hydrate] | 0.337
CC/C=C\C[C@H](O)/C=C/C=C\C/C=C\C/C=C\CCCC(=O)O | 0.434
CCCCCCCC/C=C/CCCCCCCCC(=O)O [10(Z)-Nonadecenoic acid] | 0.551
CCCCCCCC/C=C/CCCCCCCCC(=O)O [10(E)-Nonadecenoic acid] | 0.516
NC[C@H]1O[C@H](O[C@H]2[C@H](O)[C@@H](O[C@H]3O[C@H](CO)[C@@H](O)[C@H](N)[C@H]3O)[C@H](N)C[C@@H]2N)[C@H](N)C[C@@H]1O [Tobramycin] | 0.5
COc1cc(N)c(Cl)cc1C(=O)NC1CCN(Cc2ccccc2)CC1.O=C(O)/C=C\C(=O)O [Clebopride maleate] | 0.506
CC(C(O)c1ccc(O)cc1)N1CCC(Cc2ccccc2)CC1.O=C(O)C(O)C(O)C(=O)O (centres undefined) [Ifenprodil tartrate] | 0.481
Cl.Fc1ccc([C@@H]2CCNC[C@H]2COc2ccc3c(c2)OCO3)cc1 [Paroxetine Hydrochloride] | 0.5
Nc1ccc(S(=O)(=O)Nc2ccc(Cl)nn2)cc1 [Sulfachloropyridazine] | 0.368
CC1CNc2c(cccc2S(=O)(=O)N[C@@H](CCCNC(=N)N)C(=O)N2CC[C@@H](C)C[C@@H]2C(=O)O)C1 (some centres undefined) [Argatroban] | 0.486
CCCCC[C@H](O)/C=C/C=C/C=C/[C@@H](O)C/C=C\CCCC(=O)O [8(S),15(S)-DiHETE all trans] | 0.456
CCN(CC)CCOC(=O)c1ccc(N)cc1.Cl [Procaine hydrochloride] | 0.483
C[C@]12C=CC(=O)C=C1CC[C@@H]1[C@@H]2[C@@H](O)C[C@@]2(C)[C@H]1CC[C@]2(O)C(=O)CO [Prednisolone] | 0.183
CCCCOc1ccc(C(=O)CCN2CCCCC2)cc1.Cl [Dyclonine hydrochloride] | 0.322
NC(=O)c1cc[n+](CC2=C(C(=O)[O-])N3C(=O)[C@@H](NC(=O)[C@@H](c4ccccc4)S(=O)(=O)[O-])[C@H]3SC2)cc1.[Na+] [Cefsulodin sodium salt] | 0.367
CC1(C)[C@@H](OC(=O)CCC(=O)[O-])CC[C@]2(C)[C@H]3C(=O)C=C4[C@@H]5C[C@@](C)(C(=O)[O-])CC[C@]5(C)CC[C@@]4(C)[C@]3(C)CC[C@@H]12.[Na+].[Na+] [Carbenoxolone disodium salt] | 0.269
CCCCCCCCCCCCCCCCCCc1ccc(C(=O)/C=C/C(=O)O)cc1 | 0.48
COC(=O)Nc1nc2cc(Sc3ccccc3)ccc2[nH]1 [Fenbendazole] | 0.648
CCCSc1ccc2[nH]c(NC(=O)OC)nc2c1 [Albendazole] | 0.899
CCCCCCCCCCCCCCCC(=O)NCCc1ccc(O)c(O)c1 [Palmitoyl dopamine] | 0.456
COC(=O)Nc1nc2cc(SC(C)C)ccc2[nH]1 [Methiazole] | 0.836
CCCCc1ccc2[nH]c(NC(=O)OC)nc2c1 [Parbendazole] | 0.927
NCc1ccccc1CC(=O)N[C@@H]1C(=O)N2C(C(=O)O)=C(CSc3nnnn3CC(=O)O)CS[C@H]12 [Ceforanide] | 0.519
CC1CCc2cc(F)cc3c(=O)c(C(=O)O)cn1c23 (centres undefined) [Flumequine] | 0.273

SMILES | fraction of GFP-LC3-positive cells
CC1/C=C/C=C/CC/C=C/C=C/C=C/C=C/C(O[C@@H]2O[C@H](C)[C@@H](O)[C@H](N)[C@@H]2O)CC(O)C(C(=O)O)C(O)CC(=O)CC(O)C(O)CCC(O)CC(O)CC(O)CC(=O)OC(C)C(C)C1O (some centres undefined) [Nystatine] | 0.294
CC(=O)OCOC(=O)CN(CC(=O)OCOC(C)=O)c1ccccc1OCCOc1ccccc1N(CC(=O)OCOC(C)=O)CC(=O)OCOC(C)=O | 0.851
CC(=O)Oc1ccccc1C(=O)Oc1ccccc1C(=O)O [Acetylsalicylsalicylic acid] | 0.354
COc1cc2nc(N3CCN(C(=O)c4ccco4)CC3)nc(N)c2cc1OC [prazocin] | 0.931
COc1cc2nc(N3CCN(C(=O)c4ccco4)CC3)nc(N)c2cc1OC.Cl [Prazosin hydrochloride] | 0.669
COc1cc2nc(N3CCN(C(=O)C4CCCO4)CC3)nc(N)c2cc1OC.Cl (centres undefined) [Terazosin hydrochloride] | 0.396
CCCCC/C=C\C/C=C\C=C\[C@@H](O)C/C=C\CCCC(=O)O | 0.479
CCCOc1ccccc1-c1nc2[nH]nnc2c(=O)[nH]1 [zaprinast] | 0.222
Nc1nc2c(ncn2COCCO)c(=O)[nH]1 [Acyclovir] | 0.421
Nc1nc2[nH]nnc2c(=O)[nH]1 [Azaguanine-8] | 0.845
CN(C)CCOC(c1ccccc1)c1ccccc1.Cl [Diphenhydramine hydrochloride] | 0.531
CCCCC[C@H](O)/C=C/C=C\C/C=C\CCCCC(=O)O | 0.403
CCCCC(CC)CNC(=N)NC(=N)NCCCCCCNC(=N)NC(=N)NCC(CC)CCCC.Cl.Cl (centres undefined) [Alexidine dihydrochloride] | 0.537
CCCNC(C)C(=O)Nc1ccccc1C.Cl (centres undefined) [Prilocaine hydrochloride] | 0.359
C=CCOc1ccccc1OCC(O)CNC(C)C.Cl (centres undefined) [Oxprenolol hydrochloride] | 0.366
Cl.OCCN1CCN(CC/C=C2/c3ccccc3Sc3ccc(Cl)cc32)CC1 [Zuclopenthixol hydrochloride] | 0.542
O=c1cc(-c2ccc(O)cc2)oc2cc(O)cc(O)c12 [Apigenin] | 0.432
CCCCCC(=O)/C=C/[C@H]1[C@H](O)CC(=O)[C@@H]1C/C=C\CCCC(=O)O [15-Keto-prostaglandin E2] | 0.471
NS(=O)(=O)c1cc2c(cc1Cl)N=C(CSCc1ccccc1)NS2(=O)=O [Benzthiazide] | 0.293
CS(=O)(=O)Nc1ccc([N+](=O)[O-])cc1Oc1ccccc1 [Nimesulide] | 0.391
CC(C)NC[C@H](O)c1ccc(O)c(O)c1.Cl [(-)-Isoproterenol hydrochloride] | 0.349
CN(C(=O)C(Cl)Cl)c1ccc(OC(=O)c2ccco2)cc1 [Diloxanide furoate] | 0.372
Cl.c1ccc2c(c1)CCCC2C1=NCCN1 (centres undefined) [Tetrahydrozoline hydrochloride] | 0.357
CC(C)C[C@H](NC(=O)[C@H]1CCCN1C(=O)OCc1ccccc1)C(=O)NCC(=O)NO | 0.442
CN(C)CCCn1cc(C2=C(c3c[nH]c4ccccc34)C(=O)NC2=O)c2ccccc21 | 0.583 and 0.599

SMILES | fraction of GFP-LC3-positive cells
Cn1cc(C2=C(c3cn(CCCSC(=N)N)c4ccccc34)C(=O)NC2=O)c2ccccc21 | 0.854 ± 0.15
CN(C)CCC=C1c2ccccc2C=Cc2ccccc21.Cl [Cyclobenzaprine hydrochloride] | 0.513
CC[C@]1(O)C[C@@H]2CN(CCc3c([nH]c4ccccc34)[C@@](C(=O)OC)(c3cc4c(cc3OC)N(C)[C@H]3[C@@](O)(C(=O)OC)[C@H](OC(C)=O)[C@]5(CC)C=CCN6CC[C@]43[C@@H]65)C2)C1.O=S(=O)(O)O [vinblastine] | 0.848
CC/C=C\C/C=C\C/C=C\CCCCCCCCCCCC(=O)O [Docosatrienoic acid (22:3 n-3)] | 0.541
CC/C=C\C/C=C\C/C=C\CCCCCCCCCCCC(=O)O [Docosatrienoic acid (22:3 N-3)] | 0.466
CC/C=C\C/C=C\C/C=C\CCCCCCCCCCCC(=O)O | 0.417
CC[N+](C)(C)c1cccc(O)c1.[Cl-] [Edrophonium chloride] | 0.407
CC(C)NNC(=O)c1ccncc1.O=P(O)(O)O [Iproniazide phosphate] | 0.489
CNCCCN1c2ccccc2CCc2ccccc21.Cl [Desipramine hydrochloride] | 0.486
CN(C)CCOC(C)(c1ccccc1)c1ccccn1.O=C(O)CCC(=O)O (centres undefined) [Doxylamine succinate] | 0.314
O=C(NCC1CCCCN1)c1cc(OCC(F)(F)F)ccc1OCC(F)(F)F (centres undefined) | 0.524
c1ccc2[nH]c(-c3cscn3)nc2c1 [Tiabendazole] | 0.326
CC[C@H]1[C@@H]2C=C[C@@H]3[C@H]4C/C=C\C(=O)NCCC[C@@H]5NC(=O)C(=C5O)C(=O)CC[C@@H]4C[C@@H]3[C@H]2C[C@H]1C [Ikarugamyin] | 0.921
CCCCCCCC/C=C\CCCCCCCC(=O)NCCc1ccc(O)c(O)c1 [Oleoyl dopamine] | 0.611
CCCCC/C=C\C=C\C(O)CCCCCCCC(=O)O (racemic) | 0.29
CCOC(=O)[C@H](CCc1ccccc1)N[C@@H](C)C(=O)N1CCC[C@H]1C(=O)O.O=C(O)/C=C\C(=O)O [Enalapril maleate] | 0.395
CCCCC[C@H](O)/C=C/C=C/C=C/[C@H](O)C/C=C\CCCC(=O)O [8(R),15(S)-DiHETE all trans] | 0.298
CC[N+](CC)(CC)CCC(O)(c1ccccc1)C1CCCCC1.[Cl-] (centres undefined) [Tridihexethyl chloride] | 0.44
CCCCCCCCCCCCCCCCOC[C@H](COP(=O)([O-])OCC[N+](C)(C)C)OC(=O)NC | 0.4228 ± 0.0025
NC(=O)N/N=C/c1ccc([N+](=O)[O-])o1 [Nitrofural] | 0.493
CCC1NC(=O)c2cc(S(N)(=O)=O)c(Cl)cc2N1 (centres undefined) [Quinethazone] | 0.417
CN(C)CCCSC(=N)N.Cl.Cl [Dimaprit dihydrochloride] | 0.45
Nc1nc(=O)[nH]cc1F [Flucytosine] | 0.296
Cl.Clc1ccccc1CN1CCc2sccc2C1 [Ticlopidine hydrochloride] | 0.403
